Several values for one entry are separate records, joined by “and”; a condition that tells them apart may be missing. Equal values may be shown once. Records with an inconclusive call do not appear. Unmarked numbers belong to inactive results. Activity calls are given as the source filed them. Unless noted, calls come from the whole dose curve; as a rule, active = well fitted curve in the direction sought with a large enough effect in the repeat runs; inconclusive = weak or mixed curves; inactive = no such curve, though single readings can be large; an effect the other way counts as inactive or inconclusive.

The nature of experiment [1]: qHTS assay to identify aromatase inhibitors - cell viability counter screen (AID 743084).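 Note: cells stimulated with testosterone during compound exposure; nearly all actives have a fitted effect of over 55% in size.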 Note: potency is the fitted concentration of half-maximal effect. Background: In qHTS, concentration-response curves come from the screen itself.
In experiment [2] the target is Aryl hydrocarbon receptor (Homo sapiens) (UniProt P35869). Description: qHTS assay to identify small molecule that activate the aryl hydrocarbon receptor (AhR) signaling pathway (AID 743085).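 Note: HG2L7.5c1 human HepG2 liver cells with stably integrated DRE-driven firefly reporter; series mostly up to about 70 µM; nearly all actives have a fitted effect of over 15% in size.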 The procedure, abridged:
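Steps: seed HepG2-AhR-luc cells; allow 5 h at 37C; pin-transfer test compound or vehicle; incubate 24 h at 37C; add viability dye (30 min, 37C) and read fluorescence; add luciferase substrate (30 min, RT) and read luminescence.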

A short description of experiment [3]: qHTS assay to identify small molecule that activate the aryl hydrocarbon receptor (AhR) signaling pathway - cell viability counter screen (AID 743086). Note: nearly all actives have a fitted effect of over 45% in size. Note: potency is the fitted concentration of half-maximal effect. In short, it runs like this:
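HepG2-AhR-luc (HG2L7.5c1) cells, 4000/well, treated 24 h at 37 C with compound; viability measured as CellTiter-Fluor fluorescence after 30 min in the same wells as the luciferase read.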

Experiment [4] is described as follows: qHTS assay to identify small molecule antagonists of the peroxisome proliferator-activated receptor gamma (PPARg) signaling pathway - cell viability counter screen (AID 743194). Note: nearly all actives have a fitted effect of over 55% in size. Note: potency is the fitted concentration of half-maximal effect. In short, it runs like this: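 Cytotoxicity counter screen in PPARg-bla HEK293H cells, same wells as reporter assay. Compounds plus 50 nM rosiglitazone (final) for 17 h at 37 C, then viability read by CellTiter-Glo luminescence.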

The nature of experiment [5]: qHTS assay for small molecule agonists of the antioxidant response element (ARE) signaling pathway - cell viability counter screen (AID 743203; calls by dose curve; note: nearly all actives have a fitted effect of over 55% in size; note: potency is the fitted concentration of half-maximal effect). In short, it runs like this:
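Viability counter screen: CellTiter-Glo luminescence, read after 30 min at room temperature, in ARE-bla HepG2 wells. Compound exposure lasted 16 h at 37C/5% CO2, following a 5 h pre-incubation of the cells after plating.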

The nature of experiment [6]: qHTS assay to identify small molecule agonists of the peroxisome proliferator-activated receptor delta (PPARd) signaling pathway - cell viability counter screen (AID 743211). Note: nearly all actives have a fitted effect of over 55% in size. Note: potency is the fitted concentration of half-maximal effect. In short, it runs like this:
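Viability of GeneBLAzer PPARd UAS-bla HEK293H cells was assessed after 17 h compound incubation at 37C, using CellTiter-Glo reagent added after the reporter read and luminescence recorded 30 min later.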

A short description of experiment [7]: qHTS assay to identify small molecule antagonists of the peroxisome proliferator-activated receptor delta (PPARd) signaling pathway - cell viability counter screen (AID 743213). Note: nearly all actives have a fitted effect of over 50% in size. In short, it runs like this: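 Agonist-stimulated (L165041, 300 nM final) HEK293H PPARd UAS-bla cells are exposed to compounds for 17 h at 37 C, and ATP-based luminescence (CellTiter-Glo) from the same wells reports cytotoxicity.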

Experiment [8] has as its target Peroxisome proliferator-activated receptor delta (Homo sapiens) (UniProt Q03181). Description: qHTS assay to identify small molecule antagonists of the peroxisome proliferator-activated receptor delta (PPARd) signaling pathway (AID 743215; active = well fitted inhibition curve with a large enough effect in the signal ratio in the repeat runs, not every such curve was filed as active; the % refers to the signal ratio; note: series mostly up to about 62 µM). In short, it runs like this:
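Agonist L165041 (300 nM final) added with compound to PPARd-bla HEK293H UAS-bla reporter cells; 17 h incubation at 37 C. Read-out: LiveBLAzer FRET substrate, 2 h at room temperature, fluorescence intensity.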

A short description of experiment [9]: qHTS assay to identify small molecule agonists of the farnesoid-X-receptor (FXR) signaling pathway - cell viability counter screen (AID 743218). Note: nearly all actives have a fitted effect of over 45% in size. Note: potency is the fitted concentration of half-maximal effect. In short, it runs like this: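 Viability counter screen in the same wells: CellTiter-Glo luminescence, 30 min room-temperature incubation, measured after the beta-lactamase read. Cells were GeneBLAzer FXR-UAS-bla HEK 293T, compound-treated 16 h at 37C.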

The target in experiment [10] is Bile acid receptor (Homo sapiens) (UniProt Q96RI1). Briefly: qHTS assay to identify small molecule agonists of the farnesoid-X-receptor (FXR) signaling pathway (AID 743220; active = well fitted activation curve with a large enough effect in the signal ratio in the repeat runs, not every such curve was filed as active; the % refers to the signal ratio). In short, it runs like this:
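FXR-UAS-bla HEK 293T cells carrying a UAS-driven beta-lactamase reporter were plated for 5 h at 37C/5% CO2, then exposed to DMSO-dissolved Tox21 10K compounds for 16 h at 37C. A LiveBLAzer B/G FRET substrate was loaded for 2 h at room temperature before fluorescence reading.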

The nature of experiment [11]: qHTS assay to identify small molecule antagonists of the farnesoid-X-receptor (FXR) signaling pathway - cell viability counter screen (AID 743221; active = well fitted cell-killing curve with a large enough effect in the repeat runs, not every such curve was filed as active; note: nearly all actives have a fitted effect of over 50% in size; note: potency is the fitted concentration of half-maximal effect). In short, it runs like this:
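Quantitative HTS of the Tox21 10K library run in parallel with the beta-lactamase reporter read. HEK 293T cells carrying a UAS-driven bla reporter got compound and 50 uM CDCA (final) for 16 h; ATP-based luminescence followed.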

Experiment [12] has as its target Peroxisome proliferator-activated receptor gamma (Homo sapiens) (UniProt P37231). Briefly: qHTS assay to identify small molecule agonists of the peroxisome proliferator-activated receptor gamma (PPARg) signaling pathway (AID 743094; active = well fitted activation curve with a large enough effect in the signal ratio in the repeat runs, not every such curve was filed as active; the % refers to the signal ratio). The procedure, abridged:
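Agonist activity was taken from a beta-lactamase reporter (FRET substrate, 1 h at room temperature) in HEK293H cells carrying a PPARg UAS-bla construct. Compounds in DMSO were incubated 17 h at 37C after a 5 h cell pre-incubation.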

Experiment [13] has as its target Peroxisome proliferator-activated receptor delta (Homo sapiens) (UniProt Q03181). Briefly: qHTS assay to identify small molecule agonists of the peroxisome proliferator-activated receptor delta (PPARd) signaling pathway (AID 743212; calls by dose curve). In short, it runs like this:
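Tox21 library screened in GeneBLAzer PPARd UAS-bla HEK293H cells. After compound treatment at 37 C, a FRET-based beta-lactamase substrate was applied for 2 h and fluorescence recorded.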

For experiment [14], the target named is Vitamin D3 receptor (Homo sapiens) (UniProt P11473). Description: qHTS assay to identify small molecule agonists of the vitamin D receptor (VDR) signaling pathway (AID 743222; calls by dose curve). In short, it runs like this:
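Agonist mode, beta-lactamase reporter: fluorescence from LiveBLAzer B/G FRET substrate (2 h, room temperature) read after 16 h compound treatment at 37 C of VDR-bla cells, which were pre-incubated 4 h after seeding.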

For experiment [15] the target is unchanged. Description: qHTS assay to identify small molecule antagonists of the vitamin D receptor (VDR) signaling pathway (AID 743223; active = well fitted inhibition curve with a large enough effect in the signal ratio in the repeat runs, not every such curve was filed as active; the % refers to the signal ratio). The procedure, abridged:
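Fluorescence from LiveBLAzer B/G FRET substrate, read after 2 h at room temperature, reflects beta-lactamase reporter activity in VDR-bla cells treated 16 h at 37C with compounds and agonist 1alpha,25-dihydroxyvitamin D3 (3 nM final).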

The nature of experiment [16]: qHTS assay for small molecule activators of the heat shock response signaling pathway - cell viability counter screen (AID 743209). Note: nearly all actives have a fitted effect of over 50% in size. Note: potency is the fitted concentration of half-maximal effect. The procedure, abridged:
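Cytotoxicity counter screen run in the same wells as the heat-shock bla reporter assay: HeLa HSE-bla cells, 5 h compound exposure at 37 C, viability read by CellTiter-Glo luminescence.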

The nature of experiment [17]: qHTS assay for small molecule activators of the heat shock response signaling pathway (AID 743210; active = well fitted activation curve with a large enough effect in the signal ratio in the repeat runs, with a control signal flat, not every such curve was filed as active; the % refers to the signal ratio;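 note: HeLa cells with beta-lactamase reporter driven by heat shock elements; series mostly up to about 63 µM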). In short, it runs like this:
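Following overnight attachment, HSE-bla HeLa cells received test compounds for 5 h at 37 C; beta-lactamase activity was then detected via FRET substrate fluorescence.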

Experiment [18] in a line: qHTS assay for small molecule agonists of the antioxidant response element (ARE) signaling pathway (AID 743202; active = well fitted activation curve with a large enough effect in the signal ratio in the repeat runs, not every such curve was filed as active; the % refers to the signal ratio). In short, it runs like this: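 HepG2 ARE-bla cells; 16 h treatment at 37 C; FRET-based beta-lactamase fluorescence read after 2 h substrate incubation at room temperature.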
Experiment [19] deals with Bile acid receptor (Homo sapiens) (UniProt Q96RI1). Briefly: qHTS assay to identify small molecule antagonists of the farnesoid-X-receptor (FXR) signaling pathway (AID 743217; active = well fitted inhibition curve with a large enough effect in the signal ratio in the repeat runs, not every such curve was filed as active; the % refers to the signal ratio). In short, it runs like this:
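Antagonist mode: chenodeoxycholic acid at 50 uM final stimulates a UAS-driven beta-lactamase reporter in HEK 293T FXR-bla cells during 16 h, 37C compound exposure. Read-out is FRET substrate fluorescence after 2 h at room temperature.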

Experiment [20] has as its target Peroxisome proliferator-activated receptor gamma (Homo sapiens) (UniProt P37231). Briefly: qHTS assay to identify small molecule antagonists of the peroxisome proliferator-activated receptor gamma (PPARg) signaling pathway (AID 743191; calls by dose curve; note: potency is the fitted concentration of half-maximal effect; nearly all actives have a fitted effect of over 30% in size). The procedure, abridged: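 GeneBLAzer PPARg UAS-bla HEK293H cells, 5 h post-plating, exposed to compounds 17 h at 37C. LiveBLAzer B/G FRET substrate added for 1 h at room temperature; beta-lactamase reporter read by fluorescence intensity.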

Chain of Bile acid receptor (Homo sapiens) (Q96RI1 whole entry, looked up): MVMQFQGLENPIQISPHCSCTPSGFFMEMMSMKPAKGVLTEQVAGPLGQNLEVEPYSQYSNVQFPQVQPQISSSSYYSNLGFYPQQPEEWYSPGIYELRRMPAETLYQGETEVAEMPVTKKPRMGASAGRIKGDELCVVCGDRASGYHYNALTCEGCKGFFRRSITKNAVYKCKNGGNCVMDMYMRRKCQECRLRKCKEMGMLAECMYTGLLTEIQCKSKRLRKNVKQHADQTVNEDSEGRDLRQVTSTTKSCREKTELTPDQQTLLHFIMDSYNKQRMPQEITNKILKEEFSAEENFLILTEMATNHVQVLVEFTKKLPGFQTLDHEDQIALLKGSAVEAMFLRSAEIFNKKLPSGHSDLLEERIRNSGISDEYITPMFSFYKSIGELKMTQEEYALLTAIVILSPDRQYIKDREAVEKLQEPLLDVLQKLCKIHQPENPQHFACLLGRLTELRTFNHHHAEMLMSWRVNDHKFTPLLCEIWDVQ
Chain of Vitamin D3 receptor (Homo sapiens) (P11473 whole entry, looked up): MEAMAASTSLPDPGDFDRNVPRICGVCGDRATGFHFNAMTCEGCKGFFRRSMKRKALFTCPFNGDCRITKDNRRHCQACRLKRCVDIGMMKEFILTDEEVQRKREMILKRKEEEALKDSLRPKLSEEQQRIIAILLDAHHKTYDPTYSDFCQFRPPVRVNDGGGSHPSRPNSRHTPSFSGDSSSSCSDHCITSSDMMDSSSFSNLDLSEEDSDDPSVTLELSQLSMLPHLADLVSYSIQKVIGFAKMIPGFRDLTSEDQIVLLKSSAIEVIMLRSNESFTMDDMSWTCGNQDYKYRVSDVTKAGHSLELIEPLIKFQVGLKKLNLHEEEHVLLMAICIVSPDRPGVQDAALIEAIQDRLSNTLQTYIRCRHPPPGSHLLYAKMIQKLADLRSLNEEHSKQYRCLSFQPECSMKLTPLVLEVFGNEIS
Chain of Peroxisome proliferator-activated receptor delta (Homo sapiens) (Q03181 whole entry, looked up): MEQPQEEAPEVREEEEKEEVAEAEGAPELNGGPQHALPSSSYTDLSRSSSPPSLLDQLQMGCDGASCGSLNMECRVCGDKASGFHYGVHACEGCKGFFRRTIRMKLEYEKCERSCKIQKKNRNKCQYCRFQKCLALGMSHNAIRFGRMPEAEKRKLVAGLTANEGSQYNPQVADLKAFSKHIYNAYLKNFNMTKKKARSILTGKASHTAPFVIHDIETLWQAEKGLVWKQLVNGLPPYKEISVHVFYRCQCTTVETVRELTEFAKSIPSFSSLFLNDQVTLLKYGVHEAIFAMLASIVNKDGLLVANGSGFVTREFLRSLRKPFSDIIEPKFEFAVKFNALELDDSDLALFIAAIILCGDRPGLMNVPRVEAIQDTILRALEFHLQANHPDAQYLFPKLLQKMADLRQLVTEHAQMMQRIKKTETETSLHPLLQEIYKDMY
Chain of Aryl hydrocarbon receptor (Homo sapiens) (P35869 whole entry, looked up): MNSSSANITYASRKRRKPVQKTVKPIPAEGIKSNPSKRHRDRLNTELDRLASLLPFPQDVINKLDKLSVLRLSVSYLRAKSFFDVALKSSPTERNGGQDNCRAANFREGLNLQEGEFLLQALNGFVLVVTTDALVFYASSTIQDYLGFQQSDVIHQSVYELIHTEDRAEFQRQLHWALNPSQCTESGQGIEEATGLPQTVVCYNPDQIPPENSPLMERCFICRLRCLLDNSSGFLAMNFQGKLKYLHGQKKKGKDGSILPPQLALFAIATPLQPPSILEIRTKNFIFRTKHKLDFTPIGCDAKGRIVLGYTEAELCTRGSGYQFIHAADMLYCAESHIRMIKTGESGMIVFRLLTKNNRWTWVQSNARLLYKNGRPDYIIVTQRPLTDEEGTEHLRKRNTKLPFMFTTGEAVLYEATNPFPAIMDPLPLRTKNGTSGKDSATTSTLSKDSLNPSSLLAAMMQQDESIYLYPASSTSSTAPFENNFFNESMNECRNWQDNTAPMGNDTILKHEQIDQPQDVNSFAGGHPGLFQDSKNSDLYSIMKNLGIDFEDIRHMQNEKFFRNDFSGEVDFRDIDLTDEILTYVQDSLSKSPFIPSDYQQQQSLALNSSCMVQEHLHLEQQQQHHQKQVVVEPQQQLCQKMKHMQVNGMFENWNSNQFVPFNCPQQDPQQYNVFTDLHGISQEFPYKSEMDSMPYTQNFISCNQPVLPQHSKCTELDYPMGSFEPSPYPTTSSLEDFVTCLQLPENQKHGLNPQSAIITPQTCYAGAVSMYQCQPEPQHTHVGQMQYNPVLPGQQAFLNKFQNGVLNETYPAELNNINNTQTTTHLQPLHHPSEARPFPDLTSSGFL
Chain of Peroxisome proliferator-activated receptor gamma (Homo sapiens) (P37231 whole entry, looked up): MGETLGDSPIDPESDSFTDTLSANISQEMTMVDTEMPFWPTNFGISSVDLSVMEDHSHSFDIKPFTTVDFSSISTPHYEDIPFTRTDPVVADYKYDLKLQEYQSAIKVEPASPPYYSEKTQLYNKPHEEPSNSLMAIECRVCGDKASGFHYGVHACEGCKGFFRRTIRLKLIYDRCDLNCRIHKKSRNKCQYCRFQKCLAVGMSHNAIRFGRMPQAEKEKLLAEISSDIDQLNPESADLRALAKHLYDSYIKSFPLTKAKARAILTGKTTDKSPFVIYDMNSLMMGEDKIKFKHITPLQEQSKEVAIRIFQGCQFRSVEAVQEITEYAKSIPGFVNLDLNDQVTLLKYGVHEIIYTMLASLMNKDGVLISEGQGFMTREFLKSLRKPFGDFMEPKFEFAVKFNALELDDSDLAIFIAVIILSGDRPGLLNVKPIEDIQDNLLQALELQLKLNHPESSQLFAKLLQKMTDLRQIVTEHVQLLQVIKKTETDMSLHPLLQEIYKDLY

`O=C1OC2(c3ccc(O)cc3Oc3cc(O)ccc32)c2ccc(N=C=S)cc21`: the Potency entry in [1], in experiment [2], in [3], in experiment [4], in experiment [5] and in [6] was “inactive” each time. Also, the Potency entry in experiment [7], in experiment [8], in experiment [9], in [10] and in experiment [11] was “inactive” each time.

With `Cc1c(C)c2c(c(C)c1O)CC[C@@](C)(CCC[C@H](C)CCC[C@H](C)CCCC(C)C)O2`, the Potency entry in [1], in experiment [2], in experiment [3], in experiment [12], in experiment [5] and in experiment [6] was “inactive” throughout. In addition, the Potency entry in experiment [13], in experiment [7], in experiment [8], in experiment [9], in [11] and in experiment [14] was “inactive” each time. In experiment [15], the Potency entry was “inactive”.

For the molecule `CC(=O)[C@H]1CC[C@H]2[C@@H]3CCC4=CC(=O)CC[C@]4(C)[C@H]3CC[C@]12C`, the Potency entry in experiment [1], in experiment [2], in [3], in [12], in experiment [5] and in experiment [16] was “inactive” in each case. Also, the Potency entry in [17], in [9] and in experiment [11] was “inactive” throughout. Further, the Potency in experiment [6] is 48.7 µM (active).

As to `Nc1nc2c(ncn2COCCO)c(=O)[nH]1`, the Potency result in experiment [1], in experiment [2], in experiment [3], in experiment [4], in experiment [18] and in experiment [5] was “inactive” each time. Also, the Potency entry in [16], in experiment [6], in experiment [13], in [7], in [8] and in [19] was “inactive” each time. Also, the Potency result in experiment [9], in experiment [10] and in experiment [11] was “inactive” each time.

Regarding `CCCC(=O)OC(C)(C)Cc1ccccc1`, the Potency result in experiment [1], in experiment [2], in experiment [3], in experiment [4], in [18] and in [5] was “inactive” in each case. The Potency result in experiment [16], in experiment [6], in experiment [7] and in experiment [14] was “inactive” throughout.

For the molecule `CCCCCCCCCCCCCCCC[N+](C)(C)CC`, the Potency was 21.1 µM (active) and 48.7 µM (active) in experiment [1]; 18.8 µM (active) and 48.7 µM (active) in experiment [3]; 23.7 µM (active) in experiment [20]; 17.4 µM (active) and 26.6 µM (active) in experiment [4]; 54.6 µM (active) in experiment [5]; 39 µM (active) and 23.7 µM (active) in [16]. The Potency in experiment [6] was 21.9 µM (active) and 29.8 µM (active); in [9] it was 31 µM (active) and 29.8 µM (active); in [11], 43.8 µM (active) and 29.8 µM (active). Besides, the Potency entry in [2] and in [10] was “inactive” each time.

As for `S=c1nccc[nH]1`, the Potency entry in experiment [1], in [2], in [3], in [12], in experiment [5] and in experiment [16] was “inactive” throughout. Also, the Potency entry in experiment [6], in experiment [13], in [7], in experiment [8], in experiment [9] and in experiment [10] was “inactive” in each case. Also, the Potency entry in [11] is “inactive”.

Take `CC1(C)[C@@H](O)CC[C@]2(C)[C@H]3C(=O)C=C4[C@@H]5C[C@@](C)(C(=O)O)CC[C@]5(C)CC[C@@]4(C)[C@]3(C)CC[C@@H]12`: the Potency result in experiment [1], in [2], in experiment [3] and in experiment [12] was “inactive” each time. For the same molecule, the Potency in experiment [16] is 48.4 µM (active); in [6], 38.5 µM (active).

These data come from PubChem BioAssay (Tox21).
